# Measurements from article PMC7862700, “An all-to-all approach to the identification of sequence-specific readers for epigenetic DNA modifications on cytosine”.
# Columns and labels:
# Assay in all cases: DAPPL (digital affinity profiling via proximity ligation, sequencing); 10 mM Tris-HCl pH 7.5, 50 mM NaCl, 1 mM DTT, 4% glycerol, room temperature, 30 min; GST-TFs on glutathione beads, 16-mer random dsDNA library, 0.1% formaldehyde crosslink after washing; high values mean tight binding
# Details in all cases: protein: recombinant; tags: N-terminal GST; dsDNA, one strand shown
# [1] = molecular target: T1, FLI1 (Homo sapiens, UniProt Q01543 1-452)
# T1 sequence: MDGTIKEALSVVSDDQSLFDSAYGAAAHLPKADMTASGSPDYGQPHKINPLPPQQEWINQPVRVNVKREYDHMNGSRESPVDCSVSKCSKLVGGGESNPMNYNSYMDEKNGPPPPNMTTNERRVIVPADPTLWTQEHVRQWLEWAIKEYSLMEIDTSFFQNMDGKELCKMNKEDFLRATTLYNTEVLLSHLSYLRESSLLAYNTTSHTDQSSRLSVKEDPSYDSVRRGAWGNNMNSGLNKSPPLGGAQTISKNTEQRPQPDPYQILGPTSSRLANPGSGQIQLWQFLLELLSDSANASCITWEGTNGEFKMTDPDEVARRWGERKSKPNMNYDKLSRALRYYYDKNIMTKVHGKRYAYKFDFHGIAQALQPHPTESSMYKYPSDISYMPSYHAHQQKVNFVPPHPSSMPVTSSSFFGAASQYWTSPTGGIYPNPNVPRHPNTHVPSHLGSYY
# How it was run: (§1)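 Yeast served to express human transcription factors as GST fusions, which were then captured on glutathione beads and labelled with DNA barcodes. Pooled with a tag-only sample, they were incubated with 200 nmole of a 16-mer random double-stranded DNA library for 30 min at room temperature in Tris/NaCl/DTT/glycerol buffer, washed, crosslinked with 0.1% formaldehyde, ligated by proximity, amplified by PCR and sequenced. Dividing each hexamer's read frequency for a factor by its frequency for the tag-only sample gives the binding signal.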
# [2] = molecular target: T2, ELK1 (Homo sapiens, UniProt P19419 1-428)
# T2 sequence: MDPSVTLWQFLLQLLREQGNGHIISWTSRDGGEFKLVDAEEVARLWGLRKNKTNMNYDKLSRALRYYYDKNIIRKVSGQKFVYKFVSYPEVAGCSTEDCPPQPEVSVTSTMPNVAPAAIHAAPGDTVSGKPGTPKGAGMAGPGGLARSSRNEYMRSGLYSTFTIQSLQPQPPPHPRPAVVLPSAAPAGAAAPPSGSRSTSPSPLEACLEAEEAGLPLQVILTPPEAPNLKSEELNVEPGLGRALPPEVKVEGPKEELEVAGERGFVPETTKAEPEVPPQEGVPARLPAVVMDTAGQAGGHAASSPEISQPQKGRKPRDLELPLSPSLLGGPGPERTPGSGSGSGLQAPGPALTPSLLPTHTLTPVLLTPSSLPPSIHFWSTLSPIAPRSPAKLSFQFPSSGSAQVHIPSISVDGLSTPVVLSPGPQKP
# How it was run: as §1
# [3] = molecular target: T3, GABPA (Homo sapiens, UniProt Q06546 1-454)
# T3 sequence: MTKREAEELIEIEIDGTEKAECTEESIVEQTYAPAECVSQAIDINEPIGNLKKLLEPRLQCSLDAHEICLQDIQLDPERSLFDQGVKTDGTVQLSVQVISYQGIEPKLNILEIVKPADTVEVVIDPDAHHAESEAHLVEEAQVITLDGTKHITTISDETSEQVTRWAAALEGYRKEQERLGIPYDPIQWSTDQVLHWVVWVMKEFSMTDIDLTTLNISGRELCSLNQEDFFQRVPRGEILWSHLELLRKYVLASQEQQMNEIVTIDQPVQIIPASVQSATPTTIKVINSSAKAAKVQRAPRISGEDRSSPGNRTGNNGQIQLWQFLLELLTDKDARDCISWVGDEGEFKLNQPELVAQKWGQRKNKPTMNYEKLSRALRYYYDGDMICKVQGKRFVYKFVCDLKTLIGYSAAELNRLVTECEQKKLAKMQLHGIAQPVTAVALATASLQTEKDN
# How it was run: as §1
# [4] = molecular target: ELF1 (Homo sapiens, UniProt P32519 1-619)
# How it was run: as §1
# [5] = molecular target: T4, EHF (Homo sapiens, UniProt Q9NZC4 1-300)
# T4 sequence: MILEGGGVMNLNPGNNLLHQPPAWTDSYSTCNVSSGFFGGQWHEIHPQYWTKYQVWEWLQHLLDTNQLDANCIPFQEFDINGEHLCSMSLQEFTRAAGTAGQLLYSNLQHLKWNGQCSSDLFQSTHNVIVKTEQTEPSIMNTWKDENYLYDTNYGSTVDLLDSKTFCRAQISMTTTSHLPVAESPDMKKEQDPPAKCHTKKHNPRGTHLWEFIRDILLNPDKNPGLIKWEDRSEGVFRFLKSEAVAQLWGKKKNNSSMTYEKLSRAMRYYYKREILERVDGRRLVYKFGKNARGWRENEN
# How it was run: as §1
# [6] = molecular target: SPI1 (Homo sapiens, UniProt P17947 1-270)
# How it was run: as §1
# [7] = molecular target: SPIB (Homo sapiens, UniProt Q01892 1-262)
# How it was run: as §1
# [8] = molecular target: T5, ELK3 (Homo sapiens, UniProt P41970 1-407)
# T5 sequence: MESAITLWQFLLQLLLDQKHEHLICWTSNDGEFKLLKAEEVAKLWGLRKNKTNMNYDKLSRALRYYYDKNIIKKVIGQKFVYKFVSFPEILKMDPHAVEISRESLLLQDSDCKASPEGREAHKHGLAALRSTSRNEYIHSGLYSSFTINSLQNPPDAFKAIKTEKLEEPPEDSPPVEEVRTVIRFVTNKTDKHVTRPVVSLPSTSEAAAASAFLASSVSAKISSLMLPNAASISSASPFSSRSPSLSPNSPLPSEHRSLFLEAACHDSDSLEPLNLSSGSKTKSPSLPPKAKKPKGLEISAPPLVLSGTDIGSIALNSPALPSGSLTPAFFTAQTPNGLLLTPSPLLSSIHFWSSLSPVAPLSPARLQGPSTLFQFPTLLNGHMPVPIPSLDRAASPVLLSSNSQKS
# How it was run: as §1
# [9] = molecular target: T6, SPIC (Homo sapiens, UniProt Q8N5J4 1-248)
# T6 sequence: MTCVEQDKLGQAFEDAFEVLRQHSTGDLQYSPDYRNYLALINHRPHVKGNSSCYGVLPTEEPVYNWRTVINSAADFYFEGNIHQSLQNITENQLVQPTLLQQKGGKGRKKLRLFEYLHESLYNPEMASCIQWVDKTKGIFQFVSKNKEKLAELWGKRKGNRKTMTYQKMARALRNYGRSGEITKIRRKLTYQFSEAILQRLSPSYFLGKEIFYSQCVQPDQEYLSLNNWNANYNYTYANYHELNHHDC
# How it was run: as §1
# [10] = molecular target: ELF4 (Homo sapiens, UniProt Q99607 1-663)
# How it was run: as §1
# [11] = molecular target: T7, ELK4 (Homo sapiens, UniProt P28324-2 1-405)
# T7 sequence: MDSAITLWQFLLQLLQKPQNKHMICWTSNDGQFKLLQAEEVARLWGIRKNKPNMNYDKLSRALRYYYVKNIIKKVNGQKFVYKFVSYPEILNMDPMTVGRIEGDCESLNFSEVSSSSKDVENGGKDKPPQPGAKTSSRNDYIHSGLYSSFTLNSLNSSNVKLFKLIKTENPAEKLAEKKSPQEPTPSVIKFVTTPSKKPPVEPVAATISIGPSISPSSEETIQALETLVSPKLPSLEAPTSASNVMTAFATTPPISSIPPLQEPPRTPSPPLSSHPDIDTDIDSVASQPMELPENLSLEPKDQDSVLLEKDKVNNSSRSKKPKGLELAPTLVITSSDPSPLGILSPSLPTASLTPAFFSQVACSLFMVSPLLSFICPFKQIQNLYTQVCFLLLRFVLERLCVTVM
# How it was run: as §1
# [12] = molecular target: T8, ELF3 (Homo sapiens, UniProt P78545 1-371)
# T8 sequence: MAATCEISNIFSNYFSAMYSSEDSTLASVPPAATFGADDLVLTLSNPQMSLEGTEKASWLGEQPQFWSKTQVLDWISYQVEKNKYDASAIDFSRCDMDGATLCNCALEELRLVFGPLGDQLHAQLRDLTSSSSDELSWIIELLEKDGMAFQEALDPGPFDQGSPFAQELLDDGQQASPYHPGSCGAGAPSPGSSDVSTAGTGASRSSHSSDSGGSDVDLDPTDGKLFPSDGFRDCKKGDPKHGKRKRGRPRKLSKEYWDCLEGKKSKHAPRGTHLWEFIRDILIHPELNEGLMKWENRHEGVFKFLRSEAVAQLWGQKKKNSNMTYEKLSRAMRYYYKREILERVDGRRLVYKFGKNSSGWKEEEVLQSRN
# How it was run: as §1
# [13] = molecular target: ETV1 (Homo sapiens, UniProt P50549 1-477)
# How it was run: as §1
# [14] = molecular target: T9, ERF (Homo sapiens, UniProt P50548 1-548)
# T9 sequence: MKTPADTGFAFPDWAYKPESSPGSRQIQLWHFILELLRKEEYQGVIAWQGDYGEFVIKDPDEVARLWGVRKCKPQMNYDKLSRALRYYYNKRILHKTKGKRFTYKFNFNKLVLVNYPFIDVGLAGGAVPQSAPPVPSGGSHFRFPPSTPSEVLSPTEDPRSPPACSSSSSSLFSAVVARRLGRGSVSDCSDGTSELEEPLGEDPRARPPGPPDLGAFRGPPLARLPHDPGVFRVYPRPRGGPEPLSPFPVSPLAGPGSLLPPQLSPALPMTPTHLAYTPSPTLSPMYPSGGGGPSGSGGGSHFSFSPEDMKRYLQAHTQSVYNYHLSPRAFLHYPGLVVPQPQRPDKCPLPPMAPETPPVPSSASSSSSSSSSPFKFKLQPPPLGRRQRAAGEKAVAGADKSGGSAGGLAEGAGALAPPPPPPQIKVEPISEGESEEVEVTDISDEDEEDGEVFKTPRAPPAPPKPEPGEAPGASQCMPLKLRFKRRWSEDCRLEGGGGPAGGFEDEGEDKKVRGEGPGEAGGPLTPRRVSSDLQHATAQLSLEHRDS
# How it was run: as §1
# [15] = molecular target: T10, ETV3L (Homo sapiens, UniProt Q6ZN32 1-361)
# T10 sequence: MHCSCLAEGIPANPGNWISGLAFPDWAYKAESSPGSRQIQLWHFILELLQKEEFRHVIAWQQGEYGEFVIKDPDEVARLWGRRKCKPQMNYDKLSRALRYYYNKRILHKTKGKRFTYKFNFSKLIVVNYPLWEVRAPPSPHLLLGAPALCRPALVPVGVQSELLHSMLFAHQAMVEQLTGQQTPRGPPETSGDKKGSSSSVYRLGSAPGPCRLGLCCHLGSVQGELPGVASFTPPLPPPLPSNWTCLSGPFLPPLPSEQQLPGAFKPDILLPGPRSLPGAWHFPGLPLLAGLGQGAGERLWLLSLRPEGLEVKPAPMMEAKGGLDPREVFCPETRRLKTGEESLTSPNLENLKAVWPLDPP
# How it was run: as §1
# [16] = molecular target: T11, ETV7 (Homo sapiens, UniProt Q9Y603 1-341)
# T11 sequence: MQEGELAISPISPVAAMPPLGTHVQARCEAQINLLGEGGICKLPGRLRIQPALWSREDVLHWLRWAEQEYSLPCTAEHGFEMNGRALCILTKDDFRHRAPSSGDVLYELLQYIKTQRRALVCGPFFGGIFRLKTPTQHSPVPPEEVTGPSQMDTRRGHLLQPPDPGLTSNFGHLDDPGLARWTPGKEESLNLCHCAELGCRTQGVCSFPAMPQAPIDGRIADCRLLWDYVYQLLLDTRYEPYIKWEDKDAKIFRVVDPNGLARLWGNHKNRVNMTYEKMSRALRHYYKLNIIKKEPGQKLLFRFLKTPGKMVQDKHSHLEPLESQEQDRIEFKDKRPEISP
# How it was run: as §1
# [17] = molecular target: T12, ETV3 (Homo sapiens, UniProt P41162-2 1-143)
# T12 sequence: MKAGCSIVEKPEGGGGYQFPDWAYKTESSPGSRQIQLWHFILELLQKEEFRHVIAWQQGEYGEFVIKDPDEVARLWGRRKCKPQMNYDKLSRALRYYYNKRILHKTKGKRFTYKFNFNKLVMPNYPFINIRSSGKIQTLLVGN
# How it was run: as §1
# [18] = molecular target: ETV6 (Homo sapiens, UniProt P41212 1-452)
# How it was run: as §1
# Sequence of ETV1 (P50549 whole entry): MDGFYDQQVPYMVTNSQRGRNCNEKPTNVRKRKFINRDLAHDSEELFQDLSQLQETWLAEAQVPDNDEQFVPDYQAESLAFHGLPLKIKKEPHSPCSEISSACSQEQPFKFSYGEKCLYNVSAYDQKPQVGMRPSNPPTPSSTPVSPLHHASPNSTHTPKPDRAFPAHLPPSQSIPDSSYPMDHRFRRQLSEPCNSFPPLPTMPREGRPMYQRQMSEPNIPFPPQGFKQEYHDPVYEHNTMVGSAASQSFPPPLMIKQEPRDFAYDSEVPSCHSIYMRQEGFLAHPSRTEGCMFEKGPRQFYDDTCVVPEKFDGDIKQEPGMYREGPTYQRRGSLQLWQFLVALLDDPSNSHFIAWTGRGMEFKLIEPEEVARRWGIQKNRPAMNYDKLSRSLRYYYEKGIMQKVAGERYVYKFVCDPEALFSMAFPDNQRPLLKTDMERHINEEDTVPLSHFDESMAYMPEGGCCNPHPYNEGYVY
# Sequence of ELF4 (Q99607 whole entry): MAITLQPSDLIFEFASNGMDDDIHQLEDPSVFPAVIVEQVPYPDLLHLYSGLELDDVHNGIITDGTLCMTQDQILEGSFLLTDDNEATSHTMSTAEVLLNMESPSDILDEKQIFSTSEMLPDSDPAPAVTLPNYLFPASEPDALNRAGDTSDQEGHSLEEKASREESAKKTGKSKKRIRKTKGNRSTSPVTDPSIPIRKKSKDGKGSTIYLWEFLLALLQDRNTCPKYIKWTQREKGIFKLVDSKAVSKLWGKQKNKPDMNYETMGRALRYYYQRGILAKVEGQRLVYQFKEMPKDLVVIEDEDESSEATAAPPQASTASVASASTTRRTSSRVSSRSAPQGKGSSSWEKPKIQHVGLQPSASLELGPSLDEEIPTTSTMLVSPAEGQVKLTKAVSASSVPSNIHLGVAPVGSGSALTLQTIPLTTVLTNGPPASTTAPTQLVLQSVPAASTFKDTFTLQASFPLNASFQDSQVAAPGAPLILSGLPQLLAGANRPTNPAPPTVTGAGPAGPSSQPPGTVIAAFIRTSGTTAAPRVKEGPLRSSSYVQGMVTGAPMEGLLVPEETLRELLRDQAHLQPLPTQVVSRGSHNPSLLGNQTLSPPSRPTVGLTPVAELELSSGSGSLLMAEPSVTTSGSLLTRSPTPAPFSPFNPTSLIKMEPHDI
# Sequence of ETV6 (P41212 whole entry): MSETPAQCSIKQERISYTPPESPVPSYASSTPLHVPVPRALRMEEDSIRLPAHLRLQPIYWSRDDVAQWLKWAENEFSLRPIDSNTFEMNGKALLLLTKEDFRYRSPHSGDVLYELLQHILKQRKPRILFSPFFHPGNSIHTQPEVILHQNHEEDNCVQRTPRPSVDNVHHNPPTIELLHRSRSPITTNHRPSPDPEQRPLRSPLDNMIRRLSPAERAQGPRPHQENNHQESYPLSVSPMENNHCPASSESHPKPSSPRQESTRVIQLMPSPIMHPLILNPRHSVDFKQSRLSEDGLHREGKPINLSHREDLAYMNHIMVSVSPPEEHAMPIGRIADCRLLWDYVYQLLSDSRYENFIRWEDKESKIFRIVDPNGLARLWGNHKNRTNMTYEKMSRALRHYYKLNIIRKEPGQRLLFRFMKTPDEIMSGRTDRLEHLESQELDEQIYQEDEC
# Sequence of SPIB (Q01892 whole entry): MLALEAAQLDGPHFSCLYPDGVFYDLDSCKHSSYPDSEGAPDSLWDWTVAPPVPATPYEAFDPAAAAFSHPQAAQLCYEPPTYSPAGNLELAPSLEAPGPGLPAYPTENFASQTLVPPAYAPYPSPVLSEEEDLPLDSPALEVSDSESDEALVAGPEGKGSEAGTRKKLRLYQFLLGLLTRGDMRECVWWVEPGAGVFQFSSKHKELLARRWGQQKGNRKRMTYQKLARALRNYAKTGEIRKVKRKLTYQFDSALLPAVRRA
# Sequence of ELF1 (P32519 whole entry): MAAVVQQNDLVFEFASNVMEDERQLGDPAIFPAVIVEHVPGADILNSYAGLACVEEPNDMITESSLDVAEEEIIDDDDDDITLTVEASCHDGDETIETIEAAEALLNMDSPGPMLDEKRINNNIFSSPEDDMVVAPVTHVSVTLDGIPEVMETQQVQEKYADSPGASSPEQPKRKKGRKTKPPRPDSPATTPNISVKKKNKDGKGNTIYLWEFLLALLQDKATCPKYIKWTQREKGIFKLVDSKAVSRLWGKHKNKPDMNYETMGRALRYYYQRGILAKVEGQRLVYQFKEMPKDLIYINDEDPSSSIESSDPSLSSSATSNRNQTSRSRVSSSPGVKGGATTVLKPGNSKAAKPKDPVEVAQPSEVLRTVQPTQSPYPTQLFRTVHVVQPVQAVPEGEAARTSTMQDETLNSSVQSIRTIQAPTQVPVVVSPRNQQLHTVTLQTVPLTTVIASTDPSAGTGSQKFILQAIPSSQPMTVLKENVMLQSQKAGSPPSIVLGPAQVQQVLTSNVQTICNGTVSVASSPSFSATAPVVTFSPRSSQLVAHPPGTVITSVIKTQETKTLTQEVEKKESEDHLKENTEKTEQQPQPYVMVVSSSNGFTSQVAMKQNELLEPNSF
sequence,measurement,setting,value
GTTTGC,binding signal,[1],"1.06 fold enrichment (6-mer frequency, TF over GST control)"
same,binding signal,[2],"1.11 fold enrichment (6-mer frequency, TF over GST control)"
same,binding signal,[3],"1.04 fold enrichment (6-mer frequency, TF over GST control)"
same,binding signal,[4],"1.02 fold enrichment (6-mer frequency, TF over GST control)"
same,binding signal,[5],"1.11 fold enrichment (6-mer frequency, TF over GST control)"
same,binding signal,[6],"1.03 fold enrichment (6-mer frequency, TF over GST control)"
same,binding signal,[7],"1.07 fold enrichment (6-mer frequency, TF over GST control)"
same,binding signal,[8],"1.12 fold enrichment (6-mer frequency, TF over GST control)"
same,binding signal,[9],"1.2 fold enrichment (6-mer frequency, TF over GST control)"
same,binding signal,[10],"1.15 fold enrichment (6-mer frequency, TF over GST control)"
same,binding signal,[11],"1.17 fold enrichment (6-mer frequency, TF over GST control)"
same,binding signal,[12],"1.23 fold enrichment (6-mer frequency, TF over GST control)"
same,binding signal,[13],"1.14 fold enrichment (6-mer frequency, TF over GST control)"
same,binding signal,[14],"1.1 fold enrichment (6-mer frequency, TF over GST control)"
same,binding signal,[15],"1.05 fold enrichment (6-mer frequency, TF over GST control)"
same,binding signal,[16],"1.01 fold enrichment (6-mer frequency, TF over GST control)"
same,binding signal,[17],"1.1 fold enrichment (6-mer frequency, TF over GST control)"
same,binding signal,[18],"1.02 fold enrichment (6-mer frequency, TF over GST control)"
